“And” between values parts separate entries of the source, which are not always exact repeats. Equal values may be shown once. Records with an inconclusive call do not appear. The source holds several records for some structures; these can differ, active in one and inactive in another. The source made the active and inactive calls. Unless noted, calls follow the shape of the dose curve; as a rule, active = well fitted curve in the direction sought with a large enough effect in the repeat runs; inconclusive = weak or mixed curves; inactive = no such curve, though single readings can be large; an effect the other way counts as inactive or inconclusive.
Experiments:
[1] = qHTS assay to identify small molecule agonists of H2AX (AID 1224845; active = well fitted activation curve with a large enough effect in the signal ratio in the repeat runs, not every such curve was filed as active; the % refers to the signal ratio; also: potency is read from the fitted curve at half-maximal effect)
Summary of the method: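 Phospho-H2AX Ser139 measured by HTRF (ex 320 nm; em 665 and 620 nm) after 24 hr antibody incubation. Compounds, 15 concentrations, 0.76% DMSO, were applied to CHO-K1 cells for 3hr at 37C before lysis.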

[2] = qHTS assay to identify small molecule agonists of H2AX - cell viability counter screen (AID 1224847; calls by dose curve; also: nearly all actives have a fitted effect of over 30% in size; also: potency is read from the fitted curve at half-maximal effect)
Summary of the method: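 CHO-K1 wt, 1000 cells/well, o/n 37C; cpds 15 conc, 3 h 37C, 0.76% DMSO; CellTiter-Glo, 30 min RT, luminescence.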

[3] = qHTS RealTime-Glo MT Cell Viability Assay in HepG2 cells - 24 hour (AID 1224867); also: nearly all actives have a fitted effect of over 50% in size; also: potency is read from the fitted curve at half-maximal effect
Summary of the method: (§1)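 Tox21 10K library screened in qHTS format on HepG2 cells carrying RealTime-Glo reagents. Compounds were added after a 5 h preincubation, and the luminescent signal from continuous culture was measured repeatedly during 40 h treatment.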

[4] = A CellTox Green Cytotoxicity Assay to monitor cytotoxicity in HEK293 cells - 0 hour (AID 1224869); also: % is scaled to controls: 0 for no effect and ±100 for the full control effect; nearly all actives have a fitted effect of over 50% in size
Summary of the method: (§2)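 Homogeneous no-lysis format: HEK293 cell suspension mixed with CellTox Green reagent, seeded, incubated 5 h at 37 C/5% CO2, then dosed by pintool with compound in DMSO.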

[5] = A CellTox Green Cytotoxicity Assay to monitor cytotoxicity in HEK293 cells - 40 hour (AID 1224871); also: nearly all actives have a fitted effect of over 45% in size; also: potency is read from the fitted curve at half-maximal effect
Summary of the method: as §2

[6] = qHTS RealTime-Glo MT Cell Viability Assay in HEK293 cells - 16 hour (AID 1224872); also: nearly all actives have a fitted effect of over 50% in size; also: potency is read from the fitted curve at half-maximal effect
Summary of the method: (§3)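 Luminescence generated by NanoLuc from substrate produced by living HEK293 cells served as the viability signal. Each value reflects the reading at its stated time point during continuous 40 h compound exposure at 37 C.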

[7] = A CellTox Green Cytotoxicity Assay to monitor cytotoxicity in HEK293 cells - 24 hour (AID 1224875); also: nearly all actives have a fitted effect of over 45% in size; also: potency is read from the fitted curve at half-maximal effect; as to activity change: % is scaled to controls: 0 for no effect and ±100 for the full control effect
Summary of the method: as §2

[8] = qHTS RealTime-Glo MT Cell Viability Assay in HepG2 cells - 32 hour (AID 1224877); also: nearly all actives have a fitted effect of over 55% in size; also: potency is read from the fitted curve at half-maximal effect
Summary of the method: as §1

[9] = A CellTox Green Cytotoxicity Assay to monitor cytotoxicity in HepG2 cells - 40 hour (AID 1224879); also: nearly all actives have a fitted effect of over 40% in size; also: potency is read from the fitted curve at half-maximal effect
Summary of the method: (§4)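 Fluorescent DNA-binding dye, 600 HepG2 cells/well, 5 h preincubation then compound in DMSO; same plates read at 0–40 h, 37 C.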

[10] = qHTS RealTime-Glo MT Cell Viability Assay in HEK293 cells - 0 hour (AID 1224880); also: top concentration of the series differs between compounds; % is scaled to controls: 0 for no effect and ±100 for the full control effect; nearly all actives have a fitted effect of over 45% in size
Summary of the method: (§5)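 Measured as luminescence from the same continuously cultured HEK293 wells at successive time points (0, 8, 16, 24, 32, 40 h) after compound addition. Reagent present from seeding; dosing at 5 h; incubation 37 C.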

[11] = A CellTox Green Cytotoxicity Assay to monitor cytotoxicity in HEK293 cells - 32 hour (AID 1224881); also: nearly all actives have a fitted effect of over 40% in size; also: potency is read from the fitted curve at half-maximal effect
Summary of the method: as §2

[12] = qHTS assay to identify small molecule antagonists of the estrogen related receptor (ERR) signaling pathway from Tox21 library (AID 1224848); also: nearly all actives have a fitted effect of over 50% in size; also: potency is read from the fitted curve at half-maximal effect
Summary of the method: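 ERR cell line, 2,000 cells/well. 6 h settle, then compound (DMSO) added; 18 h at 37 C; ONE-Glo luminescence after 30 min RT.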

[13] = qHTS assay to identify small molecule agonists of the estrogen related receptor (ERR) signaling pathway from Tox21 library (AID 1224849; calls by dose curve; also: % is scaled to controls: 0 for no effect and ±100 for the full control effect; nearly all actives have a fitted effect of over 15% in size); conditions: ERR reporter cell line, ONE-Glo luciferase, 18 h
Summary of the method: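 Reporter cells (ERR, NTP source) treated with Tox21 10K compounds 18 h, 37 C. Readout: ONE-Glo luminescence, 30 min RT.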

[14] = qHTS RealTime-Glo MT Cell Viability Assay in HepG2 cells - 40 hour (AID 1224870); also: nearly all actives have a fitted effect of over 50% in size; also: potency is read from the fitted curve at half-maximal effect
Summary of the method: (§6)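 Real-time viability: cells seeded at 600 per well together with NanoLuc and cell-permeant prosubstrate, compounds added after 5 h incubation. Luminescence tracked at 0, 8, 16, 24, 32 and 40 h of exposure.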

[15] = qHTS RealTime-Glo MT Cell Viability Assay in HepG2 cells - 8 hour (AID 1224873); also: nearly all actives have a fitted effect of over 55% in size; also: potency is read from the fitted curve at half-maximal effect
Summary of the method: as §6

[16] = qHTS RealTime-Glo MT Cell Viability Assay in HEK293 cells - 40 hour (AID 1224874); conditions: RealTime-Glo luminescence; max response: stronger effect = lower value
Summary of the method: as §5

[17] = A CellTox Green Cytotoxicity Assay to monitor cytotoxicity in HepG2 cells - 16 hour (AID 1224876); also: nearly all actives have a fitted effect of over 45% in size; also: potency is read from the fitted curve at half-maximal effect
Summary of the method: as §4

[18] = A CellTox Green Cytotoxicity Assay to monitor cytotoxicity in HepG2 cells - 24 hour (AID 1224878); also: nearly all actives have a fitted effect of over 45% in size; also: potency is read from the fitted curve at half-maximal effect; as to Cytotoxicity: % is scaled to controls: 0 for no effect and ±100 for the full control effect
Summary of the method: as §4

[19] = qHTS RealTime-Glo MT Cell Viability Assay in HEK293 cells - 32 hour (AID 1224868); also: nearly all actives have a fitted effect of over 50% in size; also: potency is read from the fitted curve at half-maximal effect
Summary of the method: as §3

[20] = at 92.4 µM (top of the series) unless noted

CC(CN(C)C)CN1c2ccccc2CCc2ccccc21 (centres undefined)
active: Potency [9] 23.9 µM
inactive: Potency [1] | Potency [2] | Potency [3] | Potency [4] | Potency [5] | Potency [6] | Potency [7] | Potency [8] | Potency [10] | Potency [11]

CNC(=S)NN
active: Potency [1] 89.8 µM | Potency [12] 13.7 µM | Potency [16] 19.5 µM
inactive: Potency [2] | activity change, positive = activation [13, 20] -71.8% | Potency [3] | Potency [4] | Potency [14] | Potency [6] | Potency [15] | Potency [7] | Potency [17] | Potency [8] | Potency [18] | Potency [10]

CCCC(CC)CCCCCCCN (centres undefined)
active: Potency [2] 103 µM | Potency [5] 50.2 µM | Potency [16] 56.3 µM
inactive: Potency [1] | activity change, positive = activation [13, 20] -20.1% | Potency [3] | Potency [4] | Potency [14] | Potency [15] | Potency [8]

COC(=O)C1=C(C)NC(C)=C(C(=O)OCCCN2CCC(c3ccccc3)(c3ccccc3)CC2)C1c1cccc([N+](=O)[O-])c1 (centres undefined)
inactive: Potency [1] | activity change, positive = activation [13, 20] -67.7% [at 42.5 µM] | Potency [4] | Potency [5] | Potency [7] | Potency [17] | Potency [18] | Potency [10] | Potency [11]
active: Potency [12] 10.6 µM | Potency [19] 10.7 µM | Potency [6] 9.52 µM | Potency [16] 10.7 µM

CCCCCCOc1ccc(O)cc1
inactive: Potency [12] | activity change, positive = activation [13, 20] 0.107% | Potency [4] | Potency [14] | Potency [10]
active: Potency [1] 11.3 µM | Potency [2] 113 µM | Potency [19] 0.0692 µM | Potency [5] 19.5 µM | Potency [6] 0.0617 µM | Potency [16] 0.0776 µM | Potency [11] 19.5 µM

CCCCCCCOC(=O)c1ccc(O)cc1
inactive and 38.9 µM (active): Potency [17]
active: Potency [2] 101 µM | Potency [19] 24.6 µM and 21.9 µM | Potency [6] 24.6 µM and 21.9 µM | Potency [16] 24.6 µM and 19.5 µM | Potency [18] 24.5 µM | Potency [9] 24.5 µM
inactive and 24.5 µM (active): Potency [5]
inactive: Potency [1] | Potency [3] | Potency [4] | Potency [14] | Potency [15] | Potency [7] | Potency [8] | Potency [10] | Potency [11]

CCCCC(CC)COC(=O)c1ccc(O)cc1 (centres undefined)
active: Potency [2] 89.4 µM and 80 µM | Potency [19] 54.7 µM | Potency [5] 43.5 µM and 21.9 µM | Potency [6] 54.7 µM | Potency [16] 48.8 µM | Potency [7] 43.5 µM and 21.9 µM | Potency [18] 34.7 µM | Potency [11] 43.5 µM and 21.9 µM
inactive and 30.9 µM (active): Potency [17]
inactive: Potency [1] | Potency [3] | Potency [4] | Potency [15] | Potency [8] | Potency [10]

C=C(c1ccc(C(=O)O)cc1)c1cc2c(cc1C)C(C)(C)CCC2(C)C
101 µM (active) and inactive: Potency [2]
active: Potency [1] 89.8 µM | Potency [12] 21.7 µM and 23.7 µM | Potency [17] 24.5 µM | Potency [18] 38.9 µM | Potency [9] 49 µM and 23.9 µM
inactive: activity change, positive = activation ([13]; at 42.5 µM (top of the series)) -34.6% | activity change, positive = activation ([13]; at 92.4 µM (top of the series)) -63.5% | Potency [3] | Potency [19] | Potency [4] | Potency [14] | Potency [6] | Potency [15] | Potency [8] | Potency [10]
30.9 µM (active) and inactive: Potency [5] | Potency [11]

CCCCCCCC/C=C\CCCCCCCC(=O)NCc1ccc(O)c(OC)c1
active: Potency [19] 2.68 µM | Potency [6] 1.69 µM | Potency [16] 4.25 µM
inactive: Potency [1] | Potency [2] | activity change, positive = activation [13, 20] -18.5% [at 42.5 µM] | Potency [3] | Potency [4] | Potency [14] | Potency [5] | Potency [15] | Potency [7] | Potency [17] | Potency [8] | Potency [18] | Potency [9] | Potency [10] | Potency [11]

CCN(CC)CCNc1ccc(CO)c2sc3ccccc3c(=O)c12
active: Potency [12] 13.3 µM | Potency [3] 23.9 µM | Potency [14] 21.3 µM | Potency [5] 23.9 µM | Potency [6] 16.9 µM | Potency [16] 16.9 µM | Potency [17] 16.9 µM | Potency [8] 23.9 µM | Potency [18] 16.9 µM
inactive: Potency [1] | Potency [2] | activity change, positive = activation [13, 20] -56.6% [at 42.5 µM] | Potency [4] | Potency [7] | Potency [10] | Potency [11]

C=C[C@](C)(O)CC[C@@H]1[C@@]2(C)CCCC(C)(C)[C@@H]2CC[C@@]1(C)O
active: Potency [2] 113 µM | Potency [12] 27.3 µM | Potency [3] 49 µM | Potency [19] 21.9 µM | Potency [14] 54.9 µM | Potency [5] 43.6 µM | Potency [6] 19.5 µM | Potency [15] 49 µM | Potency [16] 21.9 µM | Potency [17] 54.9 µM | Potency [8] 54.9 µM | Potency [18] 49 µM | Potency [9] 49 µM | Potency [11] 43.6 µM
inactive: Potency [1] | activity change, positive = activation [13, 20] -46.9% | Potency [4] | Potency [10]

CC(C)(C)c1cc(/C=C2\SC(=N)NC2=O)cc(C(C)(C)C)c1O
inactive: Potency [1] | activity change, positive = activation [13, 20] -57.9% | Potency [4] | Potency [10]
active: Potency [12] 48.6 µM | Potency [19] 49 µM | Potency [6] 43.6 µM | Potency [16] 49 µM | Potency [17] 43.6 µM | Potency [18] 43.6 µM | Potency [9] 43.6 µM

CCC1(c2cnc[nH]2)Cc2ccccc2C1
inactive: Potency [1] | Potency [2] | Potency [3] | Potency [19] | Potency [4] | Potency [14] | Potency [5] | Potency [6] | Potency [7] | Potency [17] | Potency [8] | Potency [18] | Potency [9] | Potency [11]

CCOC(=O)C1=C(C)NC(C)=C(C(=O)OCC)C1c1ccccc1/C=C/C(=O)OC(C)(C)C
active: Potency [12] 13.3 µM
inactive: Potency [1] | activity change, positive = activation [13, 20] -56.8% [at 42.5 µM] | Potency [4] | Potency [5] | Potency [6] | Potency [7] | Potency [17] | Potency [18] | Potency [9] | Potency [11]
